# Legend:
# Experiment in all cases: yeast three-hybrid, YBZ-1, SC-Leu-His + 0.5 mM 3-AT, 4 days
# Settings in all cases: tags: N-Gal4 AD-HA kept; label: inside an RPR1-promoter hybrid RNA with tandem MS2 sites; ssRNA
# PUM1 PUF domain R1-KLL = PUM1 PUF domain R1-KLL (Homo sapiens, UniProt Q14671 828-1176, S863K;R864L;Q867L)
# In short: (§1)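 Each repeat of the Pumilio-1 PUF domain was randomized at its three base-contacting residues, and these libraries were co-expressed from a centromeric plasmid with matching RNA elements in strain YBZ-1. After four days on SC-Leu (input) or SC-Leu-His + 0.5 mM 3-AT (selection), the repeat regions were PCR-amplified and Illumina-sequenced. The interaction score compares variant frequency between input and selection as a log change, computed in log2 with a pseudocount of 1 for absent variants.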
# PUM1 PUF domain R4-WAG = PUM1 PUF domain R4-WAG (Homo sapiens, UniProt Q14671 828-1176, N971W;H972A;Q975G)
# In short: as §1
# PUM1 PUF domain R4-GWY = PUM1 PUF domain R4-GWY (Homo sapiens, UniProt Q14671 828-1176, N971G;H972W;Q975Y)
# In short: as §1
# PUM1 PUF domain R3-LRC = PUM1 PUF domain R3-LRC (Homo sapiens, UniProt Q14671 828-1176, C935L;Q939C)
# In short: as §1
# PUM1 PUF domain R3-TME = PUM1 PUF domain R3-TME (Homo sapiens, UniProt Q14671 828-1176, C935T;R936M;Q939E)
# In short: as §1
# PUM1 PUF domain R3-LYA = PUM1 PUF domain R3-LYA (Homo sapiens, UniProt Q14671 828-1176, C935L;R936Y;Q939A)
# In short: as §1
# PUM1 PUF domain R7-RRM = PUM1 PUF domain R7-RRM (Homo sapiens, UniProt Q14671 828-1176, S1079R;N1080R;E1083M)
# In short: as §1
# PUM1 PUF domain R7-KRS = PUM1 PUF domain R7-KRS (Homo sapiens, UniProt Q14671 828-1176, S1079K;N1080R;E1083S)
# In short: as §1
# PUM1 PUF domain R5-PRA = PUM1 PUF domain R5-PRA (Homo sapiens, UniProt Q14671 828-1176, C1007P;Q1011A)
# In short: as §1
sequence,measurement,setting,value
GGCUAGAACUAGUGGAUCCCCCGGCGCCCGGCGGCUCGAGCCCGGGUAAGUGUAAAUUGUCUGCAUGCCGCCGGGCGCCAUGCCUGCAGGUCGACUCUAGAAAACAUG,binding signal,PUM1 PUF domain R1-KLL,3.14 log2 enrichment (interaction score)
GGCUAGAACUAGUGGAUCCCCCGGCGCCCGGCGGCUCGAGCCCGGGUAAGUGUAUAUAGUCUGCAUGCCGCCGGGCGCCAUGCCUGCAGGUCGACUCUAGAAAACAUG,binding signal,PUM1 PUF domain R4-WAG,4.74 log2 enrichment (interaction score)
same,binding signal,PUM1 PUF domain R4-GWY,5.08 log2 enrichment (interaction score)
GGCUAGAACUAGUGGAUCCCCCGGCGCCCGGCGGCUCGAGCCCGGGUAAGUGUAAGUAGUCUGCAUGCCGCCGGGCGCCAUGCCUGCAGGUCGACUCUAGAAAACAUG,binding signal,PUM1 PUF domain R3-LRC,3.66 log2 enrichment (interaction score)
same,binding signal,PUM1 PUF domain R3-TME,4.56 log2 enrichment (interaction score)
same,binding signal,PUM1 PUF domain R3-LYA,4.73 log2 enrichment (interaction score)
GGCUAGAACUAGUGGAUCCCCCGGCGCCCGGCGGCUCGAGCCCGGGUAAGUCUAAAUAGUCUGCAUGCCGCCGGGCGCCAUGCCUGCAGGUCGACUCUAGAAAACAUG,binding signal,PUM1 PUF domain R7-RRM,4.89 log2 enrichment (interaction score)
same,binding signal,PUM1 PUF domain R7-KRS,4.34 log2 enrichment (interaction score)
GGCUAGAACUAGUGGAUCCCCCGGCGCCCGGCGGCUCGAGCCCGGGUAAGUGUACAUAGUCUGCAUGCCGCCGGGCGCCAUGCCUGCAGGUCGACUCUAGAAAACAUG,binding signal,PUM1 PUF domain R4-WAG,3.92 log2 enrichment (interaction score)
GGCUAGAACUAGUGGAUCCCCCGGCGCCCGGCGGCUCGAGCCCGGGUAAGUGUGAAUAGUCUGCAUGCCGCCGGGCGCCAUGCCUGCAGGUCGACUCUAGAAAACAUG,binding signal,PUM1 PUF domain R5-PRA,1.9 log2 enrichment (interaction score)
GGCUAGAACUAGUGGAUCCCCCGGCGCCCGGCGGCUCGAGCCCGGGUAAGUGUUAAUAGUCUGCAUGCCGCCGGGCGCCAUGCCUGCAGGUCGACUCUAGAAAACAUG,binding signal,PUM1 PUF domain R5-PRA,2.94 log2 enrichment (interaction score)
